Data on 40 compounds can be found in PubChem BioAssay (NCATS).

Inconclusive results are not listed. A call without a number means that no potency is given here. Activity calls are given as the source filed them. The call rests on the fitted dose curve; in most records, active means well fitted inhibition curve with a large enough effect; inconclusive means small, poorly fitted or top-dose-only effect; inactive means flat fitted curve, though single readings scatter.

Calcium and integrin-binding protein 1 (Homo sapiens), sequence (Q99828 whole entry, looked up): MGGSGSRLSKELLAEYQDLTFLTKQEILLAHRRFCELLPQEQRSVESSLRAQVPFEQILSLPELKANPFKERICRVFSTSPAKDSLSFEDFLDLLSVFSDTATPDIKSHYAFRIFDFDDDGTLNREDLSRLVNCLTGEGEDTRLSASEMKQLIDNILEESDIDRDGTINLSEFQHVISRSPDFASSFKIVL

In this test the target is Calcium and integrin-binding protein 1 (Homo sapiens) (UniProt Q99828). The test is described as follows: Primary qHTS for Identification of Calcium Integrin Binding Protein 1 (CIB1) Competitor (AID 1508620). Further: top concentration of the series differs between compounds. Particulars: CIB1-GST / FITC-alphaIIb peptide fluorescence polarization; series mostly up to 114 µM. In outline:
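Fluorescence polarization competition: GST-tagged CIB1 (1 uM final) preincubated with compound 15 min at room temperature, then FITC-labelled alphaIIb peptide (100 nM final) added. After 15 min at room temperature, polarization read at Ex 480/Em 540.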
Background: In qHTS, concentration-response curves come from the screen itself.
Take `CC(=O)N(C(C)=O)n1c(C)nc2sc3c(c2c1=O)CCNC3`: the Potency result was “inactive”.

Turning to `C=CCNc1oc(-c2cccc(Br)c2)nc1C#N`, the Potency entry is “inactive”. As to `COc1ccc(C2c3c(nc(CCCc4ccccc4)[nH]c3=O)Oc3ccc4ccccc4c32)cc1OC` (stereo not given), the Potency entry is “inactive”.

As to `N#Cc1cccc(-c2csc(N3CCC(C(N)=O)CC3)n2)c1`, the Potency entry is “inactive”. The result for `O=C(Nc1cccnc1)c1cccs1` reads “inactive”. Regarding `O=C(Nc1cncc(NC(=O)c2cccs2)c1)c1cccs1`, the Potency entry is “inactive”. With `O=S(=O)(Nc1cnc2ccccc2c1)c1ccc(NCc2ccc(Br)cc2O)cc1`, the Potency result is “inactive”. The result for `O=C(Nc1ccc2ccccc2c1)Nc1nnc(-c2ccccc2)s1` reads “inactive”; that for `Cc1ccc(OCCn2c(CCNC(=O)Cc3cccc(F)c3)nc3ccccc32)cc1`, “inactive”.

As for `COc1ccc(C2=Nn3c(nnc3-c3ccccc3C)SC2)cc1`, the Potency entry is “inactive”. As for `CCCCc1nnc(-c2cnn(C)c2N)n1CCCn1ccnc1`, the Potency entry is “inactive”. `c1nc(NCc2ccoc2)c2cc(-c3ccc4c(c3)OCO4)ccc2n1`: the Potency result was “inactive”. The result for `CCc1cccc(CC)c1OCc1cc(C2Nc3ccccc3C(=O)N2Cc2ccco2)ccc1OC` (stereo not given) reads “inactive”; that for `COc1ccc(-c2ccc3ncnc(NCC4CCCO4)c3c2)cc1OC` (stereo not given), “inactive”; that for `CCOC(=O)C1CCN(C(=O)C2(NC(=O)Nc3ccccc3Cl)CCCCC2)CC1`, “inactive”.

For the compound `O=C(O)c1ccc2c(c1)C(=O)N([C@@H](C(=O)O)C(c1ccccc1)c1ccccc1)C2=O`, the Potency entry was “inactive”. Then `Cc1cc(C)n2ncc(C(=O)NCC(C)C)c2n1`, with “inactive”; and `O=C(O)c1ccccc1-c1noc(-c2ccccc2F)n1`, with “inactive”.

Consider `O=C(Nc1cccc(C(=O)O)c1)Nc1nnc(-c2ccncc2)s1`, for which the Potency result is “inactive”.

Consider `O=[S+]([O-])(c1ccc(N2CCOCC2)nc1)N1CCN([S+](=O)([O-])c2c(F)cccc2F)CC1`, for which the Potency entry was “inactive”. Regarding `O=C(c1cccs1)c1nonc1C(=O)c1cccs1`, the Potency result was “inactive”. With `CCCN(C)c1ncnc2ccc(-c3ccc4c(c3)OCO4)cc12`, the Potency result is “inactive”. Consider `O=C(Nc1ccc(Br)c(Br)c1)Nc1nnc(-c2cccnc2)s1`, for which the Potency result is “inactive”. The result for `O=C1CCCC2=C1C(c1[nH]ncc1Cl)N=C(Nc1nc3cc(Cl)ccc3o1)N2` (stereo not given) reads “inactive”; that for `CC(C)(C)OC(=O)N1CCN(c2ccc(NCc3cncc(-c4ccc(C#N)cc4)c3)cc2)CC1`, “inactive”. Then `Cc1cc2c(s1)c1cnn(Cc3ccc(C(C)(C)C)cc3)c(=O)c1n2C`, with “inactive”. With `Oc1ccc(/C=C/c2c(F)cccc2F)c2cccnc12`, the Potency result was “inactive”. Then `FC(F)(F)c1ccccc1-c1nc(NCc2ccc(-c3ccc4ccccc4c3)cc2)c2ccccc2n1`, with “inactive”; and `Cc1cc(C)nc(NC(=S)N2CCN(c3ccc(Cl)nn3)CC2)c1`, with “inactive”; and `COc1cccc(NC(=S)N2CCN(c3ccc(C(F)(F)F)cc3[N+](=O)[O-])CC2)n1`, with “inactive”. On to `O=[S+]([O-])(c1ccc2nsnc2c1)N1CCN([S+](=O)([O-])c2c(F)cccc2F)CC1`, for which the Potency entry was “inactive”.

Regarding `Cc1cc(N[S+](=O)([O-])c2ccc(NC(=O)Cc3ccc4c(c3)CCO4)cc2)no1`, the Potency entry is “inactive”.

Take `CCCCNC(=S)NCCCc1cnc[nH]1`: the Potency entry was “inactive”. The result for `NC(=O)C1CCN(c2nc(-c3ccc(Cl)cc3)cs2)CC1` reads “inactive”. Consider `Cc1c(C(=O)OCC2CCCO2)[nH]c2c1C(=O)CCC2` (stereo not given), for which the Potency entry is “inactive”.

Take `COC(=O)c1ccc(O)c2ncccc12`: the Potency result is “inactive”. Consider `N#Cc1c(-c2cccc(C(F)(F)F)c2)no[n+]1[O-]`, for which the Potency entry was “inactive”. Turning to `COc1cccc(CNc2ccc(S(=O)(=O)Nc3ccccn3)cc2)c1O`, the Potency entry is “inactive”. Regarding `Cc1ccc(Cn2ncc3c4sc(C)cc4n(C)c3c2=O)cc1`, the Potency entry is “inactive”. Regarding `COc1cc2ncnc(N(C)Cc3cccs3)c2cc1-c1ccc2c(c1)OCO2`, the Potency entry was “inactive”.
